Screening results as filed in PubChem.
UCHL1 inh: inhibitors of human UCHL1 deubiquitinase. actives 0.2% (n = 47,000). AID 1645859. purified UCHL1, Ub-rhodamine cleavage fluorescence. inhibition, % at 20 µM
USP7 inh: inhibitors of human USP7 deubiquitinase | Q93009 | actives 0.3% (n = 47,000) | inhibition, % at 20 µM | AID 1645854 | purified USP7, Ub-rhodamine cleavage fluorescence
Starred values were filed as active, the others as inactive. Sampled rows, rich in hits. Any-hit rate of the full collection: about 0.4%. Cut-off read from the data, not from the text of the source: active = inhibition above about 30%; inactive = the rest.

SMILES | UCHL1 inh | USP7 inh
CC(=O)c1ccc(N2CCNCC2)cc1 | 2 | 6
CC(C)=CCCC1(C)C=Cc2c(O)c3c(c(CC=C(C)C)c2O1)OC12C(=CC4CC1C(C)(C)OC2(C/C=C(/C)C(=O)O)C4=O)C3=O (stereo not drawn) | 15 | 67*
COc1cccc2c1NC(=O)C21CCN(C(=O)Nc2cccc(C)c2)CC1 | 0 | -6
CC[C@H]1C=CC(=O)O[C@H]1/C=C/[C@](O)(CCN)C(C[C@@H](O)/C=C\C=C/[C@@H]1CCC[C@H](OC(=O)C2CCCCC2)C1)OP(=O)(O)O (stereo partly drawn) | 0 | -37
Cc1noc(C)c1CN1CC[C@H]2[C@H]1CCN2c1ncccn1 | -7 | -6
CC(C)CNC(=O)C1=NOC2(CCNCC2)C1 | -3 | 0
C[C@@H]1CC[C@@]2(OC1)O[C@H]1C[C@H]3[C@@H]4CC=C5C[C@@H](O[C@@H]6O[C@@H](CO)[C@@H](O[C@@H]7O[C@@H](C)[C@H](O[C@@H]8O[C@@H](C)[C@H](O)[C@H](O)[C@H]8O)[C@H](O)[C@H]7O)[C@H](O)[C@@H]6O[C@@H]6O[C@@H](C)[C@H](O)[C@H](O)[C@H]6O)CC[C@]5(C)[C@H]4CC[C@]3(C)[C@H]1[C@@H]2C | 0 | 3
CC1=C(O)C(=O)C=C2C1=CC=C1[C@@]2(C)CC[C@@]2(C)[C@@H]3C[C@](C)(C(=O)O)CC[C@]3(C)CC[C@]12C | 12 | 35*
CC(C)=CCOC(C)(C)[C@H]1OC2CC[C@@]3(C)C(CCC4Cc5c([nH]c6ccccc56)[C@@]43C)C23OC3[C@@H]1O (stereo partly drawn) | 7 | 39*
O=C1c2c(O)c(Cl)cc3c2[C@@]2(Oc4cc(Cl)c(O)c5c4[C@]3(O2)[C@@H]2O[C@@H]2C5=O)[C@@H]2O[C@H]12 | 92* | 93*
c1ccc(N2CCCC3(CN(Cc4ccncc4)CCO3)C2)nc1 (stereo not drawn) | -2 | 0
CN1C(=O)[C@@]23CC4=CC=C[C@H](O)C4N2C(=O)[C@]1(CO)SS3 (stereo partly drawn) | -2 | 0
